According to PubChem BioAssay AID1345085 (National Center for Advancing Translational Sciences (NCATS), 2018):
Inconclusive results are not listed. Unmarked numbers belong to inactive results. Activity calls are given as the source filed them. Calls follow the shape of the dose curve; as a rule, active = well fitted cell-killing curve with a large enough effect; inconclusive = small, poorly fitted or top-dose-only effect, or effect the other way; inactive = no such curve, though single readings can be large or run the other way.

The molecules below were run on JEG-3 (assay: Confirmatory qHTS for gynecologic anti-cancer compounds from libraries of approved drugs and bioactive compounds). Conditions: gynecologic cancer cell panel viability, ATPlite luminescence, 48 h; series mostly up to 57.6 µM; activity change, negative = viability loss: at the top concentration.
How it was run: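 Cells (1,000/well) plated 16 h, then exposed 48 h at 37 °C to 11 concentrations (1:3) from 57.5 uM to 0.977 nM. Viability by ATPlite luminescence after 15 min; IC50 derived, with HEK 293T used for selectivity index.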
% is scaled to controls: 0 for no effect and ±100 for the full control effect; potency is read from the fitted curve at half-maximal effect.
Also: nearly all actives have a fitted effect of over 55% in size.

SMILES | activity change, negative = viability loss | Potency
CO[C@@]12[C@H](COC(N)=O)C3=C(C(=O)C(C)=C(N)C3=O)N1C[C@@H]1N[C@@H]12 | 5.97% | –
CCS(=O)(=O)N1CCN(c2ccc(Nc3ncc(C(N)=O)c(NC4CC4)n3)cc2)CC1 | – | 9.68 µM (active)
CCN(CC)CCOc1ccc(/C(=C(\Cl)c2ccccc2)c2ccccc2)cc1 | – | 89.1 µM (active)
Cn1cnc2c(F)c(Nc3ccc(Br)cc3F)c(C(=O)NOCCO)cc21 | -1.43% | –
CN(C)c1ccc(-c2nc3ncc(Cl)c(N4CCN(CC(=O)Nc5nccs5)CC4)c3[nH]2)cc1 | -24.9% [at 19.5 µM] | –
COc1ccc(-c2cc3nccn3c(Nc3ncccc3C(N)=O)n2)cc1OC | – | 12.2 µM (active)
CCS(=O)(=O)c1cccc(-c2cc(C(=O)NC3CCN(C)CC3)c(C)c3[nH]c4ncc(C)cc4c23)c1 | – | 2.67 µM (active)
COc1ccccc1N1CCN(CC(O)COc2cccc3ccccc23)CC1 (centres undefined) | -19.4% | –
CC(=O)NCC(=O)N1C2CCC1c1cc(Nc3ncc(C(F)(F)F)c(NC4CCC4)n3)ccc12 (centres undefined) | – | 19.3 µM (active)
CNC(=O)c1nn(C)c2c1C(C)(C)Cc1cnc(Nc3ccc(N4CCN(C)CC4)cc3)nc1-2 | – | 6.85 µM (active)
NC(=O)c1cnc(-c2ccc(C3(N)CCC3)cc2)c(-c2ccccc2)c1 | – | 30.6 µM (active)
CCCC(Nc1nc(-c2ccc(NC(=O)NCC)c(OC)c2)ncc1C)c1cccnc1 (centres undefined) | – | 0.153 µM (active)
CC[C@@]1(O)C(=O)OCc2c1cc1n(c2=O)Cc2cc3c(CN(C)C)c(O)ccc3nc2-1 | – | 1.09 µM (active)
CC(C)Oc1ccc(C(=O)NC(CNC(=O)CN(C)C)Cc2ccc(-c3cn4cccc(C(C)O)c4n3)cc2)cc1Cl (centres undefined) | – | 0.544 µM (active)
